# Assay results reported in PubChem BioAssay (NCI).
# Compounds without any hit were thinned out: in the full panel of roughly 79,000, 15% have a hit. A number with no mark means an inactive call. The source made the active and inactive calls. Rule as the data show it: active = growth inhibition above about 70%; inactive = the rest.
# Columns and labels:
# [1] = NCI Yeast Anticancer Drug Screen. Data for the rad50 strain (AID 155);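 also: 0% = growth of vehicle-only cultures of the same strain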; conditions: S. cerevisiae rad50 strain growth inhibition; at 50.0 µM; stronger effect = higher value
# Method in brief: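 Compounds were tested on a yeast strain with an engineered DNA damage repair alteration; the reported value is growth inhibition normalised to vehicle treatment.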
# [2] = NCI Yeast Anticancer Drug Screen. Data for the mec2-1 strain (AID 157); conditions: S. cerevisiae mec2-1 strain, at 50.0 µM, stronger effect = higher value
# Method in brief: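 Test agents were screened against the mec2-1 yeast strain, with defined DNA repair or cell cycle alteration. Growth was scored as inhibition against vehicle-only controls.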
# [3] = NCI Yeast Anticancer Drug Screen. Data for the sgs1 mgt1 strain (AID 161);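 also: 0% = growth of cultures given vehicle only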; conditions: S. cerevisiae sgs1 mgt1 strain, at 50.0 µM, stronger effect = higher value
# Method in brief: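 Mutant yeast exposed to compound; growth scored against vehicle-only wells.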
# [4] = NCI Yeast Anticancer Drug Screen. Data for the cln2 rad14 strain (AID 165);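 also: 0% = growth equal to vehicle treated cultures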; conditions: S. cerevisiae cln2 rad14 strain, at 50.0 µM, stronger effect = higher value
# Method in brief: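 Growth of compound-exposed yeast (cln2 rad14 genotype) measured and expressed as inhibition relative to vehicle.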
# [5] = NCI Yeast Anticancer Drug Screen. Data for the bub3 strain (AID 167); conditions: S. cerevisiae bub3 mutant strain, at 50.0 µM, stronger effect = higher value
# Method in brief: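 Growth of a checkpoint-deficient yeast mutant is measured after compound exposure. Values represent inhibition relative to vehicle.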
# [6] = NCI Yeast Anticancer Drug Screen. Data for the mlh1 rad18 strain (AID 175); conditions: S. cerevisiae mlh1 rad18 strain growth inhibition; at 50.0 µM; stronger effect = higher value
# Method in brief: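 In this whole-cell yeast screen, a strain with altered DNA damage repair is challenged with compound, and its growth is measured against matched vehicle-treated controls.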
SMILES,growth inhibition [1],growth inhibition [2],growth inhibition [3],growth inhibition [4],growth inhibition [5],growth inhibition [6]
COc1ccc(C2OC3=Nc4ccccc4NC3C2=O)cc1OC (stereo not drawn),11%,16.3%,20.7%,5.25%,15.3%,16.4%
CC1OC(OC2C(OC(=O)[C@]34CCC(C)(C)C[C@H]3C3=CC[C@@H]5[C@@]6(C)CC[C@H](OC7OC(C(=O)O)C(O)C(OC8OCC(O)C(O)C8O)C7O)C(C)(C)[C@@H]6CC[C@@]5(C)[C@]3(C)CC4)OCC(O)C2O)C(O)C(OC2OCC(O)C(O)C2O)C1OC1OCC(O)C(OC2OCC(O)C(O)C2O)C1O (stereo partly drawn),17.1%,21.2%,19.6%,31.2%,38.4%,29.8%
C=CCCCCCCCCC(=O)N/N=C/c1ccc(NC(C)=O)cc1,10.2%,6.55%,7.1%,3%,11.8%,7.1%
O=C1NC(c2cccc3ccccc23)Nc2ccccc21 (stereo not drawn),3.05%,-14.8%,9.2%,-6.6%,0.85%,0.8%
CCC(OC(C)=O)c1ccccc1 (stereo not drawn),12.8%,17.2%,11.5%,6.45%,27.4%,1.5%
CCN(CC)CCCN1CCc2c([nH]c3ccccc23)C1c1cccnc1 (stereo not drawn),-4.2%,-18.4%,-0.3%,5.9%,-18.1%,-17.4%
N#CCCN(CCC#N)c1ccc(/C=C2\CC(O)(c3ccccc3)N(c3ccc(Cl)cc3)C2=O)cc1 (stereo not drawn),-15.8%,0.35%,-23.7%,11.3%,-6.3%,-22.4%
O=c1sccc2ccccc12,28.1%,25.4%,2.5%,9.4%,10.3%,1.35%
CN(C)C1=NC(c2ccccc2)(c2ccccc2)C(=O)N1,-17.4%,-8.15%,-3.15%,-40.5%,-6.35%,-23.4%
N/C(=N\OC(=O)Nc1cccc(Cl)c1)C(Cl)(Cl)Cl,96.8% (active),99.5% (active),99.5% (active),96.3% (active),99.2% (active),99% (active)
NC(=O)n1ncc(Cl)c(Cl)c1=O,-7.25%,-1.5%,2.1%,4.3%,-1.8%,7.35%
Cc1cccc(C)c1OC(=O)Nc1ccccc1,3.75%,-18.6%,4.3%,-46.5%,9.7%,-8.95%
S=C(S)N1CCN(c2cccc(Cl)c2)CC1,40.2%,16.1%,58.5%,44.7%,47.1%,70.5% (active)
O=P(OC1=NCCN1Cc1ccccc1)(OC1=NCCN1Cc1ccccc1)N1CC1,16.9%,5.6%,21.7%,32.4%,3.75%,-6.2%
CC(NNC(=S)N1CCCC1)c1cccc[n+]1[O-] (stereo not drawn),3.4%,-2.85%,8.4%,-4.9%,8.3%,13.9%
Cc1cccc(C)c1NC(=O)C(=O)Cc1nc2ccccc2s1,-12.1%,-0.45%,-9.25%,-4.45%,-30.5%,-6.8%
CC1=C(O[Si](C(C)C)(C(C)C)C(C)C)C2CC1(OS(=O)(=O)C(F)(F)F)[C@H]1C(=O)N(c3ccccc3)C(=O)[C@@H]21 (stereo partly drawn),-4.8%,-11.4%,0.3%,17.4%,5.2%,-20.9%
CC(=O)OCCOc1ccccc1Cl,2.75%,-5.8%,3.25%,-16.9%,-23.1%,-13.1%
CC(=O)CCc1ccc(OC(=O)C(Cl)Cl)cc1,27%,12.1%,18.7%,13.8%,13.9%,29.6%

SMILES,growth inhibition [1],growth inhibition [2],growth inhibition [3],growth inhibition [4],growth inhibition [5],growth inhibition [6]
CC(C)NC(=O)c1ccccc1-[s+]1c2ccccc2c(=O)n1C(C)C (stereo not drawn),22%,1.15%,-11.7%,3.9%,-2.95%,9.3%
CCCN1COC(OCCN(CC)CC)C(C)(C)C1 (stereo not drawn),7.15%,-4.35%,-21.3%,6.7%,7.2%,12.9%
Cc1nc(N)sc1C,12.7%,-26.9%,16.6%,7.7%,25.6%,26.2%
CCc1ccc(NC(=O)c2cc(OC)c(OC)c(OC)c2)cc1,1.1%,29.4%,2.6%,-12.3%,17.5%,29.2%
Cn1cc(NC(=O)c2cc(NC(=O)CCCCCC(=O)Nc3cc(C(=O)Nc4cc(C(=O)NCCC(=N)N)n(C)c4)n(C)c3)cn2C)cc1C(=O)NCCC(=N)N,-14.1%,-14.9%,-17.6%,-1.35%,-24.4%,-3.6%
CCO/C=C1/N=C(c2ccc(OC)c(OC)c2)OC1=O,-6.3%,5.6%,18.6%,-67.8%,-7.2%,12.2%
O=C1NCC2(CCCCCC2)O1,5.15%,-0.65%,13.2%,4.95%,-3.9%,6.15%
CCOC(=O)Nc1nc(-c2ccccc2)c(C)s1,-23.2%,-20.8%,-16.8%,-7.1%,-44.9%,-2.15%
CC(=O)CC(=O)NC12CC3CC(CC(C3)C1)C2,-12.4%,-18.3%,-27.6%,-3.95%,-23.1%,-1.55%
Cc1cccc(C)c1NC(=O)OC(C)C,4.8%,5.65%,-28.3%,-32.5%,11.8%,-12.7%
N#Cc1c(-c2ccccc2)c(C#N)c(=S)n(C2OCC(O)C(O)C2O)c1N (stereo not drawn),-23.6%,-2.2%,-10%,-38.5%,3.05%,-15.1%
COc1ccccc1/C=N/NS(=O)(=O)c1ccc(NC(C)=O)cc1,0.85%,-7.05%,14.1%,-14.7%,-41.3%,-4.2%
N#Cc1nc(/C=C/c2cccnc2)oc1N,-1.9%,6.7%,-8.1%,-3.65%,-6.55%,-56.6%
N#C/C(=C1\N=C(c2ccccc2O)Oc2ccccc21)c1ccc([N+](=O)[O-])cc1,6.85%,-11.9%,13.1%,-0.7%,4.35%,-13.6%
CCOC(=O)C(CC)N1C(=O)c2ccccc2S1(=O)=O (stereo not drawn),-16.1%,-10.5%,-12.4%,48.2%,33.5%,-12.6%
CN(C)C1C(=O)C(C(=O)NCN2CCCC2)=C(O)C2(O)C(=O)C3=C(O)c4c(O)cccc4C(C)(O)C3CC12 (stereo not drawn),2.75%,-4.7%,-10.2%,-27.9%,-26.9%,21.4%
COc1cccc(CN2C(=O)NC(C)(C)C2O)c1 (stereo not drawn),-12.2%,28.4%,10.3%,-5.75%,11.6%,10.2%
CCOC(=O)c1c(-c2ccccc2)c(-c2ccccc2)cn1C,18.3%,-7.45%,5.2%,25.9%,6.45%,24.3%
Cc1nn(-c2ccccc2)c2c1CC(=O)Nc1ccccc1-2,-14.1%,-29.1%,-11.5%,-26.8%,-37.6%,9.15%
